High-throughput results as filed in PubChem.
Sampled rows, rich in hits. Any-hit rate of the full collection: about 1.3%.
PfHsp40 yeast – compounds rescuing yeast from Plasmodium falciparum HSP40 toxicity | S. cerevisiae expressing PfHsp40, growth rescue, ATP luminescence | growth rescue, % at 12.5 µM | 340,000 compounds, 0.68% hits; in the data active = growth rescue above about 28%, passing the limit was not always enough;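 also: yeast W303a lacking pdr1 and pdr3 grown in galactose medium; growth measured after three days at 30 °C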
ugtP null kill – kills S. aureus RN4220 lacking UgtP | S. aureus RN4220 ugtP deletion, OD600 growth, 16 h | growth inhibition, % (concentration not given with the values) | 330,000 compounds, 0.54% hits; in the data active = growth inhibition above about 68%
Sa RN4220 lethal – kills Staphylococcus aureus RN4220; inhibition, % (concentration not given with the values); AID 1259311; S. aureus RN4220 growth, OD600, 16 h; 330,000 compounds, 0.33% hits; in the data active = inhibition above about 85%
BJeLR lethal – BJeLR cell viability loss; BJeLR (HRASV12) viability, CellTiter-Glo ATP luminescence, 48 h; inhibition, % (test concentration not listed); 300,000 compounds, 0.17% hits; in the data active = inhibition above about 50%
3CLpro inhibitor – SARS-CoV 3CLpro protease inhibition; P0C6X7; recombinant SARS-CoV 3CLpro, quenched FRET peptide cleavage; inhibition, % at 6 µM; 290,000 compounds, 0.14% hits; AID 1706; in the data active = inhibition above about 12%
Each line names hits and unclear results; the compound was inactive in the other large screens.

O=S(=O)(NCC(c1ccco1)N1CCN(c2ccc(F)cc2)CC1)c1ccc2c(c1)OCCO2 (stereo unspecified)	none
CC(C)(C)c1nnc(NC(=O)CCS(=O)(=O)c2ccccc2)s1	none
CCCc1cc(=O)n2[nH]c(C)c(-c3ccccc3)c2n1	none
Cc1cccc(C)c1OCC(=O)NNC(=S)NC(=O)C1CC1	PfHsp40 yeast 83
Cn1c(SCC(=O)NNC(=O)c2ccccc2O)nnc1-c1ccccc1	PfHsp40 yeast 106
Cn1cc(C(=O)c2cccc(Cl)c2)cc1/C=N\O	PfHsp40 yeast 30 (no result: ugtP null kill, Sa RN4220 lethal)
CC(=O)c1c(C)[nH]c(C(=O)N2CCc3ccccc32)c1C	none
CC1CCN(c2nc(-c3ccncc3)nc3ccccc23)CC1	PfHsp40 yeast 282
Cc1cc(NN=Cc2ccc([N+](=O)[O-])o2)nc2ccccc12	none (no result: PfHsp40 yeast, BJeLR lethal, 3CLpro inhibitor)
O=C(NCCc1ccccc1)c1ccc(CS(=O)Cc2cccc(Cl)c2)o1 (stereo unspecified)	ugtP null kill 87
COc1cccc2c1C(=O)c1c(O)c3c(c(O)c1C2=O)C[C@](O)(C(C)=O)CC3OC1CC(N)C(O)C(C)O1 (stereo partly specified)	none (no result: PfHsp40 yeast, BJeLR lethal, 3CLpro inhibitor)
COc1ccc(C2=CC(=O)C=CC2=O)cc1	BJeLR lethal 99 (no result: ugtP null kill, Sa RN4220 lethal)
CCCC1OC(c2cc3c(cc2Cl)OCO3)OCC1CC (stereo unspecified)	ugtP null kill 85 (no result: BJeLR lethal, 3CLpro inhibitor)
Cc1ccc(C)c2c1cc(C)c1nnc(SCC(=O)N3CCCc4ccccc43)n12	none
O=C(NC(=S)Nc1ccc(N2CCOCC2)cc1)c1ccc(Cl)cc1	ugtP null kill 87
CCOc1ccc(/C=C2\SC(=S)N(NS(=O)(=O)c3ccccc3)C2=O)cc1OC	PfHsp40 yeast 60
COc1ccc(C[C@H]2NC[C@H](O)[C@H]2OC(C)=O)cc1	BJeLR lethal 82 (no result: ugtP null kill, Sa RN4220 lethal, 3CLpro inhibitor)
COc1ccc(-c2ccoc2)cc1C1C2C=CCC(C)C2C(=O)N1Cc1ccccc1 (stereo unspecified)	none (no result: PfHsp40 yeast, BJeLR lethal, 3CLpro inhibitor)
Cc1cccc(C(=O)NC(=S)Nc2ccc(N3CCOCC3)cc2)c1	ugtP null kill 87
O=C(Nc1ccc([N+](=O)[O-])cc1)Nc1ccc(OC(F)F)c(Cl)c1	ugtP null kill 100, Sa RN4220 lethal 99 (no result: BJeLR lethal)
CCCCC(=O)NC(=S)Nc1cc([N+](=O)[O-])ccc1OC	PfHsp40 yeast inconclusive, ugtP null kill active
O=C(c1ccc(Cl)c(S(=O)(=O)N2CCCCCC2)c1)N1CCN(CCO)CC1	none
COc1ccccc1NC(=O)C1CCCN(c2ncnc3c2nc2n3CCCCC2)C1 (stereo unspecified)	none
CN(N=Cc1ccccc1Cl)c1ncc(Cl)cc1C(F)(F)F	ugtP null kill 85 (no result: PfHsp40 yeast, BJeLR lethal, 3CLpro inhibitor)
CCN(CC)CCCN(Cc1cc2cc(OC)c(OC)cc2[nH]c1=O)C(=O)Nc1ccccc1	none
CC(=O)Nc1nc2cc(N)ccc2s1	none (no result: BJeLR lethal, 3CLpro inhibitor)
COc1cccc(N2C(N)=NC(N)=NC2(C)C)c1	BJeLR lethal 79
Cc1ccc2oc(C(=O)NCc3ccccc3)cc(=O)c2c1	none
CC(=O)Nc1cccc(C(=O)/C=C/c2ccc(/C=C/C(=O)c3cccc(NC(C)=O)c3)cc2)c1	BJeLR lethal 81.1 (no result: PfHsp40 yeast, ugtP null kill, Sa RN4220 lethal)
CCc1ccc2c(c1)C1(NN=C(c3cccc4ccccc34)S1)C(=O)N2 (stereo unspecified)	none (no result: ugtP null kill, Sa RN4220 lethal)
CC(=O)c1ccc(NC(=O)C2(S(=O)(=O)c3ccccc3)CC2)cc1	none
CCc1ccc(OCc2n[nH]c(=S)n2C(C)CCCC(C)C)cc1 (stereo unspecified)	PfHsp40 yeast 57
Cc1[nH]nc2c1C1(C(=O)N(Cc3ccc(Cl)cc3)c3ccccc31)C(C#N)=C(N)O2 (stereo unspecified)	none
COc1cccc(-c2ccc(C#N)c(SCC(=O)NCCc3cccc(Cl)c3)n2)c1	ugtP null kill 85
CC1(C)C(=S)N(Cc2ccccc2)c2ccccc21	ugtP null kill 86
O=C1C=CN2CCCCC2CC1 (stereo unspecified)	none (no result: BJeLR lethal, 3CLpro inhibitor)
Cc1cc(C)c(OCC(=O)Nc2nc(-c3ccccn3)cs2)c(C)c1	PfHsp40 yeast 313.4
COc1cccc(CNC(=O)Cn2cccc2C(=O)c2ccccc2C)c1	none
NC(=O)C1(N2CCCCC2)CCN(C(=O)NC23CC4CC(CC(C4)C2)C3)CC1	none
Cc1cc(C)cc(NC(=O)C(Sc2ncnc3ccccc23)c2ccccc2)c1 (stereo unspecified)	none
